Results: publication PMC5540273 (PLoS ONE, 2017)

Tests used:
Details in all cases: concentration: 1 μM, replicates: in singlicate; n = 1
GRK4 = system: GRK4
GRK7 = system: GRK7
GSK3A = system: GSK3A
GSK3B = system: GSK3B
HASPIN = system: T1, HASPIN
T1 construct: gene GSG2

HCK = system: HCK
HIPK1 = system: HIPK1
HIPK2 = system: HIPK2
HIPK3 = system: HIPK3
HIPK4 = system: HIPK4
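Further: KINOMEscan kinase panel screen.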

O=C(NCCCN1CCOCC1)c1cccc(Nc2nccc(Nc3ccc(Oc4ccccc4)cc3)n2)c1 [GW663929]
%Inh (GRK4): 0%
%Inh (GRK7): 0%
%Inh (GSK3A): 21%
%Inh (GSK3B): 0%
%Inh (HASPIN): 0%
%Inh (HCK): 96.9%
%Inh (HIPK1): 14%
%Inh (HIPK2): 0%
%Inh (HIPK3): 0%
%Inh (HIPK4): 5%

Cc1cccc(Cn2ccn3c(=O)cc(N4CCOCC4)nc23)c1 [GSK2297542]
%Inh (GRK4): 0%
%Inh (GRK7): 0%
%Inh (GSK3A): 10%
%Inh (GSK3B): 3%
%Inh (HASPIN): 0%
%Inh (HCK): 0%
%Inh (HIPK1): 28%
%Inh (HIPK2): 0%
%Inh (HIPK3): 30%
%Inh (HIPK4): 15%

O=c1cc(N2CCOCC2)nc2n(Cc3cccc(C(F)(F)F)c3)ccn12 [GSK2297543]
%Inh (GRK4): 0%
%Inh (GRK7): 0%
%Inh (GSK3A): 6%
%Inh (GSK3B): 3%
%Inh (HASPIN): 0%
%Inh (HCK): 0%
%Inh (HIPK1): 18%
%Inh (HIPK2): 0%
%Inh (HIPK3): 7%
%Inh (HIPK4): 1%

Cc1cccc(-c2nc(-c3ccc(S(C)(=O)=O)cc3)sc2-c2ccncc2)c1
%Inh (GRK4): 0%
%Inh (GRK7): 31%
%Inh (GSK3A): 0%
%Inh (GSK3B): 3%
%Inh (HASPIN): 0%
%Inh (HCK): 11%
%Inh (HIPK1): 8%
%Inh (HIPK2): 0%
%Inh (HIPK3): 15%
%Inh (HIPK4): 4%

COc1cc2ncn(-c3cc(OCc4sccc4Cl)c(C(N)=O)s3)c2cc1OC [GSK448459]
%Inh (GRK4): 30%
%Inh (GRK7): 0%
%Inh (GSK3A): 0%
%Inh (GSK3B): 6%
%Inh (HASPIN): 5%
%Inh (HCK): 0%
%Inh (HIPK1): 44%
%Inh (HIPK2): 28%
%Inh (HIPK3): 23%
%Inh (HIPK4): 69%
